Sampled rows, rich in hits. Any-hit rate of the full collection: about 2.2%.
ERG Ets-DNA blk: blocks human ERG Ets domain binding to DNA; P11308; fluorescence polarization, His-ERG Ets domain / labelled DNA; Potency, µM (titrated, usually from 76.9 µM), for the others: at the highest dose FP activity, negative = inhibition, most hits filed as inhibitors; 0.028% of 370,000 active; AID 624246; active means well fitted inhibition curve with a large enough effect in the polarisation, with a control signal flat; inconclusive means small, poorly fitted or top-dose-only effect, or effect the other way, or a change in a side signal; inactive means no such curve, though single readings can be large or run the other way; the % refers to the polarisation;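 further: polarization taken with two DNA probes labelled with fluorescein and Texas red; % of control where 0% means no effect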
Target sequence (P11308 whole entry, looked up, the tested form may be a part): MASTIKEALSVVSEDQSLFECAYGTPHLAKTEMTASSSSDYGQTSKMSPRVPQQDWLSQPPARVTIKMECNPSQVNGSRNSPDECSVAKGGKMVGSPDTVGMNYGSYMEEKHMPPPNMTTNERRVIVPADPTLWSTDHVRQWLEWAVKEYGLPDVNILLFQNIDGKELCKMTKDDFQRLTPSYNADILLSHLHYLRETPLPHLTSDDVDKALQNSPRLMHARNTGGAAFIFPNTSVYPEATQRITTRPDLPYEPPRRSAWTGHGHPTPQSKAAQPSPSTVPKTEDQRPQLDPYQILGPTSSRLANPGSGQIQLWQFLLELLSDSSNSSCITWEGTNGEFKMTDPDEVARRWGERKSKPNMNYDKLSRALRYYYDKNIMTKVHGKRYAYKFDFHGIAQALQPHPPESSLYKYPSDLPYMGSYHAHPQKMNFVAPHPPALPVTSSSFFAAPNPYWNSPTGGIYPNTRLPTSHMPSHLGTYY
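His-tagged ERG Ets domain (1 uM in the protein solution; 300mM KCl, 50mM Tris-HCl, 1mM EDTA, 1mM DTT, pH 7.5) received compound, then a probe mix of 5 nM fluorescein-DNA and 100nM Texas-615-DNA. Fluorescence polarization was read for both dyes.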
Mito fusion act: inhibitors of mitochondrial division or activators of mitochondrial fusion. S. cerevisiae fusion-defective mutant growth rescue, CellTiterGlo 48 h. Potency, µM (doses to about 46.1 µM), inactives show at the highest dose growth rescue (activation), actives largely listed as activators. 0.23% of 320,000 active. AID 485298; further: % of control where 0% means no effect; nearly all actives have a fitted effect of over 45% in size
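Compounds are tested for their ability to restore growth of mitochondrial fusion-defective yeast strains at non-permissive 37C in YPEG medium over 48 hours. Viability is quantified by luciferase luminescence.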
TDP-43 yeast inh: rescues yeast growth from TDP-43 toxicity; TDP-43 expressing yeast growth rescue, BacTiter-Glo, 24 h; Potency, µM (doses to about 46.1 µM), for inactives: at the highest dose growth rescue (activation), actives largely listed as activators; 1.8% of 410,000 active; further: % of control where 0% means no effect; nearly all actives have a fitted effect of over 50% in size
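Cell-based yeast growth screen: TDP-43 expression induced in galactose, inoculum OD600=0.02 after raffinose pregrowth to mid-log. Read-out BacTiter-Glo luminescence at 24 hr, 30 deg C; inhibition of toxicity seen as signal increase.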
FUS yeast rescue: suppressors of FUS proteinopathy in yeast. S. cerevisiae FUS-expressing, growth rescue, OD600, 24 h. Potency, µM (series often up to 76.6 µM), actives largely listed as activators. 0.24% of 390,000 active;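 further: plate controls were DMSO vehicle for no effect and reference control for full effect; nearly all actives have a fitted effect of over 55% in size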
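Yeast FUS proteinopathy model; galactose-induced FUS (2%), starting OD 0.005. Cpds in dilution series, 24hr, 30C, 99% humidity. Abs 600 nm growth. Pos ctrl CP55940 (top 92uM final); neg ctrl DMSO.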
aSyn yeast inh: rescues yeast growth from alpha-synuclein toxicity. Yeast expressing alpha-synuclein, growth rescue, BacTiter-Glo, 24 h. Potency, µM (series often up to 46.1 µM), for inactives: top-dose growth rescue (activation), hits mostly activators. 0.14% of 370,000 active; further: % of control where 0% means no effect; nearly all actives have a fitted effect of over 65% in size
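Screening used galactose-induced yeast with toxic alpha-synuclein levels, exposed to compound for 24 hr at 30 deg C. Cell growth, read with BacTiter-Glo luminescence, gave the measured signal.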
Abeta rescue: restores growth of yeast expressing A-beta42 peptide. yeast expressing A-beta42, growth rescue, OD600, 48 h; response scale: 0% DMSO, 100% iron-clioquinol control. Potency, µM (titrated, usually from 46.1 µM), hits mostly activators. 0.063% of 410,000 active; further: nearly all actives have a fitted effect of over 55% in size
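Yeast A-beta toxicity model in growth medium with pinned compounds, 48 h at 30 C; growth read as absorbance at 600 nm. Normalized to FeCl3/clioquinol equimolar mix (positive) and DMSO (negative).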
Starred values were filed as active, the others as inactive; i = inactive; u = inconclusive; x = no result given. Unless noted, the call rests on the fitted dose curve; in most records, active means well fitted curve in the direction sought with a large enough effect; inconclusive means small, poorly fitted or top-dose-only effect, or another doubt; inactive means no such curve, though single readings can be large; an effect the other way counts as inactive or inconclusive. Potency means the concentration at half of the fitted maximal effect.

SMILES	ERG Ets-DNA blk	Mito fusion act	TDP-43 yeast inh	FUS yeast rescue	aSyn yeast inh	Abeta rescue
C=CCc1cccc(/C=N/NC(=O)c2ccccc2OC)c1O	9%	28%	16µM*	i	2%	i
O=C(CSCc1ccccc1)Nc1cccc(F)c1	-6%	5%	6.3µM*	i	3%	i
O=C(CSC1=Nc2ccccc2N=C(c2ccc(F)cc2)C1)NCc1ccc(Cl)cc1	6%	x	19%	i	x	i
CCCCc1nc2cc(C(=O)N3CCCC(OCCC)C3)ccc2o1 (centres undefined)	-1%	-7%	14µM*	i	9%	i
Cc1occc1C(=O)Nc1cccc(Cl)c1Cl	0%	-2%	11µM*	i	-6%	i
O=C(c1ccccc1)c1ccc[nH]1	u	x	-22%	i	-1%	i
CC(=O)Nc1ccc(C(=O)OCC(=O)c2ccc(S(=O)(=O)N3CCCCC3)cc2)cc1	12%	2%	0%	7.9µM*	-4%	i
Fc1cc(F)cc(-c2c(-c3ccccc3)ncc3ccc(F)cc23)c1	14%	-11%	35µM*	i	-16%	i
Cc1nc(NC(=O)c2c(-c3ccccc3)c(-c3ccccc3)nn(C)c2=O)sc1C	-3%	x	0%	i	x	i
CC1CCN(C(c2ccccc2)c2sc3nc(-c4ccco4)nn3c2O)CC1 (centres undefined)	10%	x	-11%	i	x	i
CC1(C(=O)Nc2ccc3c(c2)OCCO3)CCN1C(=O)C1(c2ccc(Cl)cc2)CC1 (centres undefined)	x	x	35µM*	i	6%	i
COc1cc(NC(=O)Cc2cccs2)cc(OC)c1	-7%	-2%	15%	i	-3%	u
CCOC(=O)c1c(C)[nH]c(CCC(=O)NC(C)c2ccccc2)c1C (centres undefined)	0%	x	20%	i	x	i
O=C(NNC(=O)c1ccccc1F)c1ccc(-c2ccccc2Cl)o1	x	x	22µM*	i	0%	i
COC(=O)c1cccc(CN2C(=O)C(C)Oc3ccc(C)cc32)c1 (centres undefined)	x	x	18µM*	i	21%	i
CCOC(=O)c1ccc(C(=O)OCC)c(NC(=S)Nc2ccc([N+](=O)[O-])cc2OC)c1	13%	u	18µM*	i	-16%	i
Cc1nc(Nc2cccc(Cl)c2)c2oc3ccccc3c2n1	13%	19%	16µM*	i	-23%	i
O=C(C1CCCN(S(=O)(=O)c2cccc3ccccc23)C1)N1CCN(Cc2ccccc2)CC1 (centres undefined)	x	x	x	i	x	x
CC1CCCCN1C(=S)NC(=O)c1cc(Br)ccc1Cl (centres undefined)	2%	14%	25µM*	i	13%	i
Cc1ccccc1CN1CCCCC(NC(=O)c2ccccc2)C1=O (centres undefined)	x	x	x	i	x	x
COc1ccccc1N1CCN(C(=O)c2ccc(-c3ccccc3)cc2)CC1	-6%	3%	18µM*	i	9%	i
CCOc1ccc(C(=O)Nc2cccc(C)n2)cc1	-3%	-3%	-7%	i	-13%	i
O=C(c1ccc2c(c1)OCCO2)C1CCN(C(=O)c2ccc(F)c(F)c2)CC1	-8%	6%	11µM*	i	2%	i
Cc1ccc(OCc2nc3ccccc3n2C(C)C(=O)Nc2c(C)cccc2C)cc1 (centres undefined)	x	x	25µM*	i	14%	i
CC1CCCC(C)N1C(=O)COC(=O)c1c[nH]c2ccccc12 (centres undefined)	7%	16%	1%	i	0%	i
SMILES	ERG Ets-DNA blk	Mito fusion act	TDP-43 yeast inh	FUS yeast rescue	aSyn yeast inh	Abeta rescue
O=C(Nc1ccccc1C(F)(F)F)N1CCOc2ccc(Cl)cc21	-1%	x	15%	i	x	i
COC(=O)c1ccccc1NC(=O)CN1C(=O)COc2ccc(Cl)cc21	6%	x	13µM*	i	x	i
O=C(NCCc1ccccc1)c1ccc(Sc2ccccc2Cl)c([N+](=O)[O-])c1	x	x	x	i	x	x
CCOC(=O)CC[C@@H]1CC[C@]2(CCCN(Cc3ccc(OC)cc3)C2)O1	x	x	x	i	x	x
Cc1ccccc1N1CCN(CCN2C(=O)CC(=C3c4ccccc4-c4ccccc43)C2=O)CC1	-8%	x	13%	u	-5%	i
COC(=O)c1ccc(CSc2nnc(CS(=O)Cc3ccc(Br)cc3)n2-c2ccccc2)cc1 (centres undefined)	-3%	10%	25µM*	x	25%	i
O=C(Nc1ccccc1)C(Cl)C(=O)c1ccccc1 (centres undefined)	-4%	-2%	-93%	i	-69%	i
COc1cccc(C(=O)NCCc2sc(-c3cccc(C)c3)nc2C)c1	-5%	x	25µM*	u	-8%	i
O=C(NC1CCCC1)c1cc2c(ccc3ccccc32)o1	-1%	-4%	11%	x	-3%	i
CC1CCN(c2cc(C#N)c(C#N)cc2[N+](=O)[O-])CC1	1%	-3%	5%	i	-15%	i
N/C(=N\OC(=O)c1ccco1)c1cccc(Br)c1	-12%	2%	11µM*	i	-24%	i
CCOc1ccc(C(=O)CCC(=O)NCC(=O)Nc2ccc(F)c(F)c2F)cc1	x	x	19%	i	28µM*	i
N[C@H](C(=O)N[C@@H](Cc1ccccc1)C(=O)N1CCC2CCN(S(=O)(=O)c3ccccc3)CC21)c1ccccc1 (some centres undefined)	x	x	x	i	x	x
O=S(=O)(Nc1cccc2cccnc12)c1ccc2ccccc2c1	x	x	x	x	18µM*	x
CCOc1ccc(NS(=O)(=O)c2cnc(Cl)c(Cl)c2)cc1	13%	-6%	-61%	x	8%	i
CCc1nn2c(=O)c(S(=O)(=O)Nc3ccc(OC)c(Cl)c3)c(C)nc2s1	7%	x	0%	i	x	i
CCCCSc1nsc(NC(C)=O)n1	-1%	3%	13µM*	i	x	i
CC(C)CN1CCC(=O)N(CCSc2ccccc2)CC1	10%	0%	3%	i	0%	i
CC(C)Cc1cc(C(=O)N2CCN(c3ccc(F)cc3)CC2)no1	-4%	10%	22µM*	i	8%	i
CCN(CC)CCN1C(=O)C(=O)/C(=C(/O)c2ccc(C)cc2)C1c1cccnc1 (centres undefined)	6%	3%	7%	i	1%	i
COC(=O)C1CN(Cc2ccccc2)CCS(=O)(=O)N1Cc1ccccc1 (centres undefined)	x	x	x	i	x	x

Assay outcomes as filed in PubChem BioAssay.
